SARS PLP yeast = inhibitors of SARS-CoV papain-like protease in yeast. S. cerevisiae expressing SARS-CoV PLpro, growth rescue. Potency, µM (top dose mostly 32.9 µM), inactives show at the top dose activity, positive = growth rescue, most hits filed as activators. hit rate 0.19% among 330,000. AID 485353; calls by dose curve; also: potency is read from the fitted curve at half-maximal effect; 0% is about no effect; nearly all actives have a fitted effect of over 55% in size
HCMV inh = blocks human cytomegalovirus replication | HFF cells, HCMV-luciferase reporter, 72 h; active compounds read low | activity change, negative = inhibition, % at 57.5 µM | hit rate 4.5% among 410,000 | AID 1259415; in the data active = activity change below about -60%; inconclusive = no clear call, values can overlap the other calls; inactive = above about -39%; also: % is scaled to controls: 0 for no effect and ±100 for the full control effect
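Screen run at 2 compound doses on HFFs infected with reporter HCMV, MOI 1 PFU/cell. Luciferase activity from cell lysates at 72 h post infection gave inhibition relative to buffer-only and Salinomycin wells.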
Pf growth 48h = inhibits P. falciparum growth in the first generation, 48 h. hit rate 5.9% among 310,000. Potency, µM (highest dose often 28.7 µM), for the others: at the highest dose activity change, negative = inhibition, actives largely listed as inhibitors. P. falciparum luciferase growth in erythrocytes, 48 h; also: potency is read from the fitted curve at half-maximal effect; % is scaled to controls: 0 for no effect and ±100 for the full control effect
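Erythrocytes infected with P. falciparum carrying an integrated firefly luciferase reporter (2% hematocrit, 0.1% parasitemia final) were exposed to compounds in RPMI 1640 with 0.5% Albumax at 37 C, 5% CO2. Growth inhibition was scored as reduced luminescence.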
HCV inh = inhibitors of hepatitis C virus infection | hit rate 3.4% among 340,000 | Potency, µM (doses to about 41.8 µM), without a hit: top-dose activity change, negative = inhibition, hits mostly inhibitors | AID 651820 | Huh7.5.1 HCVcc-Cre infection, luciferase reporter, 44 h; also: potency is read from the fitted curve at half-maximal effect; % is scaled to controls: 0 for no effect and ±100 for the full control effect
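HCVcc-Cre virus at an moi near 0.5 was added right after compound to cells cultured 4 h from seeding (1,000 cells/well). Luciferase activity was determined 44 h later, 15 min after substrate addition at RT.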
Sm TGR block = inhibitors of Schistosoma mansoni thioredoxin glutathione reductase | Q962Y6 | purified TGR, DTNB reduction, TNB absorbance 405 nm | Potency, µM (series often up to 114 µM), for the others: top-dose activity change, negative = inhibition, usual class: inhibitors | hit rate 3% among 360,000 | AID 485364; also: potency is read from the fitted curve at half-maximal effect; % is scaled to controls: 0 for no effect and ±100 for the full control effect; nearly all actives have a fitted effect of over 60% in size
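TGR 20 nM + NADPH 100 uM (dispensed conc.), cpd preinc 15 min RT; start with NADPH (500 uM addition) then DTNB (15 mM addition). Kinetic TNB absorbance, 405 nm filter. Four-parameter Hill fit across titration.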
Pf growth 96h = P. falciparum growth inhibition at 96 hour, primary screen for plastid delayed-death inhibitors; P. falciparum luciferase reporter growth, 96 h; Potency, µM (doses to about 28.7 µM), without a hit: at the highest dose activity change, negative = inhibition, usual class: inhibitors; hit rate 6.9% among 320,000; also: potency is read from the fitted curve at half-maximal effect; % is scaled to controls: 0 for no effect and ±100 for the full control effect
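Parasite growth measured via integrated firefly luciferase reporter in P. falciparum. Infected erythrocytes at 2% hematocrit, 0.05% parasitemia final were treated 96 hours at 37 C under 5% CO2, and luminescence was read.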
* marks the source's active call; other numbers are inactive results; ? = inconclusive; . = no result given; [ ] = dose if it differs, or a comment. An excerpt weighted towards active compounds, which were near 15% of everything screened. Unless noted, calls follow the shape of the dose curve; as a rule, active = well fitted curve in the direction sought with a large enough effect; inconclusive = small, poorly fitted or top-dose-only effect, or another doubt; inactive = no such curve, though single readings can be large; an effect the other way counts as inactive or inconclusive.

SMILES	SARS PLP yeast	HCMV inh	Pf growth 48h	HCV inh	Sm TGR block	Pf growth 96h
COc1ccc(C2C3=C(CC(C)(C)CC3=O)Oc3ncn(CCCn4ccnc4)c(=N)c32)cc1 (configuration not stated)	11%	-22	9.3µM*	9%	3%	5.2µM*
Cc1ccc(NNC(=O)Nc2ccc(Cl)cc2)nn1	-17%	42	33%	14%	-2%	27%
Cc1ccc(NC(=O)Cn2c(O)c(N=NC(=O)c3ccncc3)c3ccccc32)cc1	-1%	.	29%	-6%	8%	5%
Cc1ccc(OCC(=O)N2N=C(c3ccncc3)CC2(O)C(F)(F)F)cc1C (configuration not stated)	1%	121	?	-6%	-23%	-7%
COc1ccc(NC(=O)Cc2ccc(Cl)cc2Cl)cn1	-3%	-101*	-6%	-4%	-15%	1%
c1ccc2c(c1)ncn2-c1ncnc2sc3c(c12)CCCC3	3%	-64*	19%	-5%	12%	-1%
CCOc1ccc(CCn2c3c(c(=O)[nH]c2=O)C(NC(=O)c2ccccc2)(C(F)(F)F)C(=O)N3)cc1OCC (configuration not stated)	.	-9	.	.	13%	.
CC(C)CC(NC(=O)c1ccc(Cl)cc1)C(=O)OCC(=O)c1ccc2c(c1)NC(=O)CO2 (configuration not stated)	2%	-103*	-2%	?	-24%	.
COc1ccc(CCNC(=O)CC(=O)N/N=C\c2ccc(OCC(N)=O)cc2)cc1OC	.	-22	.	.	.	.
O=C(CCNS(=O)(=O)c1ccccc1)N1CCOCC1	?	20	6%	18%	-24%	8%
Cc1onc(C(=O)N2CCN(Cc3ccccc3)CC2)c1[N+](=O)[O-]	5%	-1	-16%	4%[8.37 µM]	-12%	15µM*
CN(Cc1ccc(Cl)c(Cl)c1)C(=O)C1=CC=CN2CCS(=O)(=O)N=C12	-3%	-8	9.3µM*	?	5%	1.5µM*
COc1ccccc1NC(=O)N(Cc1cc2cc(OC)c(OC)cc2[nH]c1=O)CC1CCCO1 (configuration not stated)	13%	2	?	-15%	-24%	?
CCOC(=O)c1c(S(=O)(=O)NCC(C)c2ccccc2)c(C)n(C)c1C (configuration not stated)	-2%	0	?	2%	2%	?
O=C(Oc1ccccc1C(=O)Nc1ccccc1)c1ccccc1Br	-34%	-66*	4%	-25%	6%	-51%
O=C(COc1ccc(Br)cc1CO)Nc1ccccc1F	-6%	54	83%	25µM*	0%	3%
Cc1ccccc1-c1cc2nc(OCC3CCCO3)n(C)c(=O)c2s1 (configuration not stated)	.	43	.	.	.	.
Cc1nc2sc(C(c3ccco3)N3CC(C)OC(C)C3)c(O)n2n1 (configuration not stated)	8%	30	10%	4%	45µM*	?
Cc1ccc2sc(NC(=O)c3ccc4c(c3)OCCO4)nc2c1C	.	66	.	.	9%	.
Cc1cccc(NC(=O)CSc2nc3c(sc4ccccc43)c(=O)n2CCCC(=O)NC2CCCC2)c1	.	57	.	.	-6%	.
Cc1ccc(-n2c(=S)sc3c(=O)n(-c4ccc(F)cc4)c(SCC(=O)O)nc32)cc1C	1%	0	14%	5%	4%	-15%
CCc1ccc(NC(=S)NC(=O)c2c(-c3ccccc3Cl)noc2C)cc1	-4%	-10	12µM*	-23%	-9%	7.4µM*
Cc1nn(C2CCS(=O)(=O)C2)c2nc(C3CC3)cc(C(=O)Nc3ccc(C(N)=O)cc3)c12 (configuration not stated)	-3%	-4	-14%	-4%	-17%	?
CN(C)S(=O)(=O)c1cccc(NC(=O)CCCSc2ccccc2)c1	-5%	-8	-29%	11µM*	3%	?
COc1ccc2c(c1)sc1nc(=O)ccn12	0%	61	42%	23%	4%	?
SMILES	SARS PLP yeast	HCMV inh	Pf growth 48h	HCV inh	Sm TGR block	Pf growth 96h
CCC(=O)Nc1c(-c2ccc(C)cc2)nc2ccc(C)cn12	-4%	43	?	5%	6%	12µM*
Cc1ccc(C2C(C#N)=C(N)N(N(C)C)C3=C2C(=O)CCC3)cc1 (configuration not stated)	7%	43	-9%	6%	-6%	-11%
C=CC[N+]1(C)CC[C@]23c4c5ccc(O)c4O[C@H]2C(=O)CC[C@@]3(O)[C@H]1C5 (some centres not stated)	.	35	-22%	16%	50µM*	-17%
O=C(COc1ccc(Br)cc1CNCCc1ccccc1)NCc1ccccc1	-1%	0	?	?	3%	?
CCCCSCc1nc2nc(Cl)c(Cl)nc2[nH]1	.	-29	.	.	.	.
Cc1ccc(C(=O)N[C@H](C(=O)Nc2cccc(S(=O)(=O)N3CCOCC3)c2)C(C)C)cc1	.	-13	.	.	.	.
O=C(Cn1c(=O)n(CC2CCCO2)c(=O)c2ccccc21)c1ccccc1 (configuration not stated)	17%	-19	27%	8%	6%	?
CCC(CC)c1nnc(NC(=O)CSCC(=O)Nc2cc(C)on2)s1	0%	-9	-1%	11%	1%	?
Cc1ccc(S(=O)(=O)NCCN=Cc2ccc(N(C)C)cc2)cc1	-9%	9	3%	8%	-29%	7.4µM*
CCOC(=O)NC(O)C(=O)c1ccc(F)cc1 (configuration not stated)	0%	-30	-18%	13%	-2%	?
CC(=O)Nc1ccc(N2C(C(C)=O)=NN(c3ccc(Cl)cc3)C2c2sccc2C)cc1 (configuration not stated)	-7%	10	9.3µM*	?	-2%	?
CN(C)N1C(N)=C(C#N)C(c2ccsc2)C2=C1CCCC2=O (configuration not stated)	-17%	-1	?	30%	6%	9.3µM*
COc1ccc(NC(=O)CSc2nnc(Cn3nnc4ccccc43)n2C)cc1	-5%	14	8%	-6%	-4%	.
COc1ccc(-n2c(=S)[nH]c3c(sc(=S)n3-c3ccccc3)c2=O)c(OC)c1	6%	-3	10%	20%	2%	-24%
O=C(CSc1ncnc2ccccc12)Nc1cc(S(=O)(=O)N2CCCCC2)ccc1Cl	-1%	?	?	10µM*	-6%	?
COc1ccc(-n2nc([N+](=O)[O-])c(=NCCCN3CCCC3=O)n2O)cc1	-1%	-22	34%	?	4%	5%
O=C(CCSc1ccc(F)cc1)NNC(=O)c1ccccc1Cl	-7%	?	-1%	7%	-3%	0%
Cc1cccc(Nc2nnc(-c3ccc(N4CCOCC4)c([N+](=O)[O-])c3)c3ccccc23)c1	14%	-68*	12µM*	14µM*	3%	?

Compound activity deposited in PubChem by National Center for Advancing Translational Sciences (NCATS).
